Laboratory results from PubChem BioAssay AID504710 (Sanford-Burnham Center for Chemical Genomics, 2011).
Calls of active or inactive are those of the source.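 Rule for the calls: active = inhibition reaching about 16% in any single replicate (limit read from the data); inactive = the rest.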

What follows are molecules tested against Hexokinase HKDC1 (Homo sapiens) (UniProt Q2TB90) (assay: compounds lowering human HKDC1 activity – biochemical, single concentration, confirmation (AID 504710)). Settings: recombinant HKDC1, G6PDH/diaphorase/resazurin fluorescence; at 20 µM; stronger effect = higher value.
Sequence of Hexokinase HKDC1 (Homo sapiens) (Q2TB90 whole entry, looked up): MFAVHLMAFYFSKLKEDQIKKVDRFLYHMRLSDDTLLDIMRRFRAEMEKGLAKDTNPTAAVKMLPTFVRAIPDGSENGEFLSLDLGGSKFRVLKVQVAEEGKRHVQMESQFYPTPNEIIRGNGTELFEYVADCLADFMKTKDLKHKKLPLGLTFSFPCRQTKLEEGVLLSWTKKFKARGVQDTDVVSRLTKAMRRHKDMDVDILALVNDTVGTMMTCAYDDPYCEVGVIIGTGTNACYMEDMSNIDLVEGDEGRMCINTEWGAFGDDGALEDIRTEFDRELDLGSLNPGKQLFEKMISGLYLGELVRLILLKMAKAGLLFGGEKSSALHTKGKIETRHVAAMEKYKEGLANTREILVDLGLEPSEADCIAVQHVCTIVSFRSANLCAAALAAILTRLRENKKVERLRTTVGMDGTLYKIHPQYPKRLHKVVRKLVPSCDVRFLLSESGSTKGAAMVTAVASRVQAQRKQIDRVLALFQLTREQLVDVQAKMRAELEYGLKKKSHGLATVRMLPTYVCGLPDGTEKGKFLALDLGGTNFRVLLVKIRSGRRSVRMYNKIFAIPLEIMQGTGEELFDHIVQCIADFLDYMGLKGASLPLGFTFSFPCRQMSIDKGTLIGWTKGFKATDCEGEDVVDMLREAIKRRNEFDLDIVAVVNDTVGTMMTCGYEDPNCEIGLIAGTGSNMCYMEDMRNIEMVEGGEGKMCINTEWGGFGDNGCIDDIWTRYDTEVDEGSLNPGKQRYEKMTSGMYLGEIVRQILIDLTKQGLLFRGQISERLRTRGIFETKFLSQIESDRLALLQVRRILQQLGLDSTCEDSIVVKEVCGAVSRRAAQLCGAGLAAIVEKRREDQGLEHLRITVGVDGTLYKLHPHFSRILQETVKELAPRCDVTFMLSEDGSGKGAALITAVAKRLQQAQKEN
With `COC1=C(OC)C(=O)C(Sc2ccc3ccccc3c2)=CC1=O` the inhibition was 71.3% (active).
`O=C(O)c1ccc2ncsc2c1` was tested, and the inhibition was 48.1% (active).
With `CN(C)Cc1cc(O)c(CN(C)C)cc1O` the inhibition was 70.3% (active).
`CCCCC[C@H](O)/C=C/[C@@H]1[C@@H](C/C=C\CCCC(=O)OC)[C@@H](O)C[C@H]1O` was tested, and the inhibition was 61% (active).
With `COc1ccc(NC(=O)CSc2ccc(-c3ccco3)nn2)cc1OC` the inhibition was 44% (active).
In the case of `COC1=C(Br)C(=O)c2ncccc2C1=O`, the inhibition is reported as 64.7% (active).
For `O=C1C=CC(=O)C(C2=C3C(=O)N(CCc4ccccc4)CC(=O)N3CCC2)=C1`, the inhibition was 70.9% (active).
With `CCc1ccc2c(c1)C(NC(C)=O)C(=O)N2CCN1CCOCC1` (stereo unspecified) the inhibition was 57.2% (active).
In the case of `Cc1ccc(-n2c3nc(=O)[nH]c(=O)c-3cc3cc([N+](=O)[O-])ccc32)cc1`, the inhibition is reported as 56.2% (active).
For `Nc1ccc(S(=O)(=O)c2cc(O)c3ccccc3c2O)cc1`, the inhibition was 68.7% (active).
`COc1ccc(NC(=O)CSc2ccc(-c3cccnc3)nn2)c(OC)c1` was tested, and the inhibition was 38.8% (active).
In the case of `COc1ncnc2c1oc1nc(C(C)C)c3c(c12)CC(C)(C)OC3`, the inhibition is reported as 43.5% (active).
In the case of `COCc1cc(C2C(C(=O)c3ccco3)=C(O)C(=O)N2CCOCCO)ccc1O` (stereo unspecified), the inhibition is reported as -40.1% (inactive).
In the case of `CC(=NNC(=S)Nc1cccc(C)c1)c1ccccn1`, the inhibition is reported as -60.1% (inactive).
`O=C(O)c1ccc(NC2=C/C(=N/S(=O)(=O)c3ccccc3)c3ccccc3C2=O)cc1` was tested, and the inhibition was 76% (active).
With `Cc1ccc(N=Cc2cc(Cc3ccccc3Cl)cc([N+](=O)[O-])c2O)c(O)c1` the inhibition was 30.2% (active).
